Source: PubChem (National Center for Advancing Translational Sciences (NCATS))
Shown are actives, neighbours in structure and some others; about 10% of the full set was active somewhere.
PNC assembly inh: High Content Assay for Compounds that inhibit the Assembly of the Perinucleolar Compartment. PC3M PTB-GFP, PNC prevalence imaging, 16 h; stronger effect = lower value. activity change (PNC), negative = inhibition, % at 10 µM. 3.1% of 140,000 active. AID 2417, 2010;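 active = readout at or below -70, meaning at least 70% loss of cells showing the perinucleolar compartment, a nuclear body marking cancer cells; inconclusive = readout between -30 and a set limit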;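 note: plate controls were DMSO wells for no effect and camptothecin positive control wells for full effect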
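Read-out is percentage of cells bearing a perinucleolar compartment, from automated 20x imaging of fixed, Hoechst-stained PC3M PTB-GFP cells. Cells were seeded 4 h, then exposed 16 h to compound (23 nl of library stock) in duplicate plates.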
Lamin A splicing: qHTS Assay for Modulators of Lamin A Splicing. 0.01% of 200,000 active. AID 1487, 2009. Potency, µM (titrated, usually from 46.1 µM), for inactives: at the top dose ratio change, negative = inhibition, most hits filed as inhibitors. HeLa LMNA splicing GFP/RFP minigene ratio, 48 h; active = well fitted inhibition curve with a large enough effect in the signal ratio, with a control signal flat, not every such curve was filed as active; inconclusive = small, poorly fitted or top-dose-only effect, or effect the other way, or a change in a side signal; the % refers to the signal ratio; note: potency is the fitted concentration of half-maximal effect
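Read-out is the ratio of GFP to DsRed2 object intensity, acquired by 488 nm laser-scanning cytometry on HeLa lamin A-EGFP minigene reporter cells. Compound incubation 48 hrs at 37 °C in Opti-MEM with 2% FBS; DMSO 0.5% final.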
ALDH1A1 inh: qHTS Assay for Inhibitors of Aldehyde Dehydrogenase 1 (ALDH1A1); Potency, µM (series often up to 75.3 µM), for the others: top-dose activity, negative = inhibition, actives largely listed as inhibitors; 7.3% of 220,000 active; Aldehyde dehydrogenase 1A1 (Homo sapiens), P00352; Purified ALDH1A1, NADH fluorescence, propionaldehyde substrate;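 note: potency is the fitted concentration of half-maximal effect; plate controls were no enzyme wells and a reference inhibitor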
HPGD inh: qHTS Assay for Inhibitors of HPGD (15-Hydroxyprostaglandin Dehydrogenase) | purified HPGD, NADH fluorescence kinetic, PGE2 substrate | 4.3% of 150,000 active | 15-hydroxyprostaglandin dehydrogenase [NAD(+)] (Homo sapiens), P15428 | Potency, µM, inactives show at the highest dose activity change, negative = inhibition, usual class: inhibitors; note: potency is the fitted concentration of half-maximal effect
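NADH formation kinetics: reaction with 30 uM PGE2 and 1 mM NAD+ (final), 20 nM enzyme, Tris-HCl pH 8 with Tween 20, after 15 min compound preincubation at room temperature. Fluorescence change, last versus first of five reads.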
ALOX12 inhib: qHTS Assay for Inhibitors of 12-hLO (12-human lipoxygenase); 0.12% of 150,000 active; purified 12-hLO, xylenol orange hydroperoxide absorbance; Polyunsaturated fatty acid lipoxygenase ALOX12 (Homo sapiens), P18054; Potency, µM (series often up to 57.1 µM), without a hit: at the top dose activity change, negative = inhibition, most hits filed as inhibitors; active = well fitted inhibition curve with a large enough effect; inconclusive = small, poorly fitted or top-dose-only effect; note: potency is the fitted concentration of half-maximal effect; nearly all actives have a fitted effect of over 55% in size
Target sequence (P18054 whole entry, looked up): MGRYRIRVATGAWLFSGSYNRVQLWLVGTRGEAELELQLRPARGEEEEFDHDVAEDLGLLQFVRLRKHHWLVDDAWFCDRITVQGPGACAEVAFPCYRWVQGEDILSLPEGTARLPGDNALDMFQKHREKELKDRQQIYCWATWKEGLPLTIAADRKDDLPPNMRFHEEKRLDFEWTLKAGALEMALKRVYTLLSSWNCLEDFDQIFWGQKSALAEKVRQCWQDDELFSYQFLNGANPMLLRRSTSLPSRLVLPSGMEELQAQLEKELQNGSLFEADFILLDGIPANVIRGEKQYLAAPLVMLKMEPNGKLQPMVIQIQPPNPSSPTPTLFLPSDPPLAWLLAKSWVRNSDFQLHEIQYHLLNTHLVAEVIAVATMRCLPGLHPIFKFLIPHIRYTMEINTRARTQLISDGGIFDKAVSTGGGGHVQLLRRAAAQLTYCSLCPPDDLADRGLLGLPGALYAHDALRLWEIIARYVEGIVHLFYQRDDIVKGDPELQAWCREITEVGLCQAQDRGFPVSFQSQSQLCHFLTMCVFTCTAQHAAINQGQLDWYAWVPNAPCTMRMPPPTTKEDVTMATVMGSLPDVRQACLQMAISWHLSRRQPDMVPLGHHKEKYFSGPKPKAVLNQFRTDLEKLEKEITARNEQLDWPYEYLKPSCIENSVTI
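Purified human 12hLO (150 nM final) was preincubated with compounds for 15 min at room temperature in 25 mM Hepes pH 7.0, 0.01% Triton X-100, then reacted with 40 uM arachidonic acid for 30 min. Hydroperoxide was detected with ferrous iron/xylenol orange.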
* marks the source's active call; other numbers are inactive results; ? = inconclusive; / = not tested or not shown; [ ] = remark or other dose. Unless noted, calls come from the whole dose curve; as a rule, active = well fitted inhibition curve with a large enough effect (not every such curve was filed as active); inconclusive = small, poorly fitted or top-dose-only effect, or another doubt; inactive = no such curve, though single readings can be large or run the other way. Unless noted, % is set by controls: 0 for no effect and ±100 for the full control effect.

SMILES	PNC assembly inh	Lamin A splicing	ALDH1A1 inh	HPGD inh	ALOX12 inhib
COC(=O)c1sc(N2C(=O)c3oc4ccccc4c(=O)c3C2c2cccs2)nc1C (configuration not stated)	20	2%	-4%	-10%	5%
COc1cccc(NC(=O)Nc2cccs2)c1	32	-6%	?	-21%	-12%
COc1ccccc1-c1nccc(NC2CCNCC2)n1	/	8%	1%	/	/
CCN(CC)c1ccc(C(=O)OCC(=O)Nc2cccc(S(=O)(=O)NC3=NCCCCC3)c2)cc1	?	-18%	?	28µM*	-3%
CCCNC(=O)OC[C@H]1O[C@@H](CCO/N=C2/[C@H]3O[C@@H]3[C@@H](O)[C@H]3[C@H]2CCn2c(=O)n(-c4ccccc4)c(=O)n23)C=C[C@@H]1Oc1ccc(OC)cc1	/	/	-14%[13.5 µM]	/	/
Cc1c(Cl)cnc(NC(=O)COC(=O)C(NC(=O)c2ccco2)C(C)C)c1Cl (configuration not stated)	4	15%	11µM*	-8%	-9%
S=C(NCCc1ccccc1)Nc1ccc(Cl)cc1	26	-9%	10%	-7%	-19%
CCc1nnc(NS(=O)(=O)c2ccc(N=Cc3c(C)[nH]n(-c4ccc(C)c(C)c4)c3=O)cc2)s1	?	-5%	11µM*	16µM*	0%
Cc1cc(C)nc(NC(=O)c2ccc([N+](=O)[O-])o2)n1	-86*	?	-1%	12%	-2%
Cc1cc(-c2nc(C)c(C(=O)NN)s2)no1	/	/	10µM*	/	/
O=C(CC1CCS(=O)(=O)C1)Nc1ccc[nH]c1=O (configuration not stated)	18	-8%	25µM*	-20%	9%
O=C(O)c1c(Sc2ccccc2)c2cc(Cl)ccc2n1Cc1ccc(Cl)cc1	/	/	1%	-1%	?
O=C(NCc1ccco1)c1ccc(S(=O)(=O)N2CCOCC2)cc1	106	15%	16µM*	16µM*	-1%
CCc1ccc(OC(=O)c2sc3ncn(Cc4cccc(F)c4)c(=O)c3c2C)cc1	/	-15%[46 µM]	/	/	/
S=c1[nH]nc(COc2ccccc2)n1/N=C/c1ccc(Br)s1	51	12%	?	10µM*	-28%
O=C(Nc1ccccc1N1CCOCC1)c1cccs1	113	-10%	-1%	-12%	5%
O=C(/C=C/Nc1ccc(F)cc1F)c1cccs1	-23	-4%	2.4µM*	?	1%
Cc1cc(SCC(=O)c2ccccc2)n2nc(C)nc2n1	-11	?	20µM*	-18%	-1%
Cc1cnc(CNc2ncncc2-c2ccccc2CN(C)C)cn1	/	4%	-5%	-14%	-6%
CC(C)(C)NC(=O)CSc1nc2ccc(NC(=O)CSc3nnc(N)s3)cc2s1	?	?	-2%	32µM*	-5%
Cc1ccc(SCCNC(=O)/C=C/c2ccccc2Cl)cc1	?	?	13µM*	?	-1%
COc1ccc(NS(=O)(=O)c2ccc(Oc3cccc(C(=O)O)c3)cc2)cc1	/	10%[46 µM]	0.71µM*	/	/
CCC(=O)Oc1ccc(NC(=O)CSCc2ccccc2)cc1	/	?	2%	/	/
